Experimental data published in PubChem BioAssay (NCATS).
Results filed as inconclusive are left out. The source made the active and inactive calls. The call rests on the fitted dose curve; in most records, active means well fitted curve in the direction sought with a large enough effect; inconclusive means small, poorly fitted or top-dose-only effect, or another doubt; inactive means no such curve, though single readings can be large; an effect the other way counts as inactive or inconclusive.

How the values were obtained:
[1] = Quantitative High-Throughput drug screen in 47 multiple myeloma cell lines against the NCATS MIPE library collection: MMM1_PLB cell viability assay (AID 1918976); further: nearly all actives have a fitted effect of over 35% in size
In short: (§1)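 Plated at 500 cells per well, myeloma lines received MIPE 4.0 compounds by pin tool. Following 48 h culture at 37 °C, CellTiter-Glo luminescence gave viability relative to DMSO and media-only controls.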

[2] = Quantitative High-Throughput drug screen in 47 multiple myeloma cell lines against the NCATS MIPE library collection: MOLP8_DSMZ cell viability assay (AID 1918977); further: nearly all actives have a fitted effect of over 45% in size
In short: as §1

[3] = Quantitative High-Throughput drug screen in 47 multiple myeloma cell lines against the NCATS MIPE library collection: MM1S_ATCC cell viability assay (AID 1918980); further: nearly all actives have a fitted effect of over 45% in size
In short: as §1

[4] = Quantitative High-Throughput drug screen in 47 multiple myeloma cell lines against the NCATS MIPE library collection: LP1_DSMZ cell viability assay (AID 1918982); further: nearly all actives have a fitted effect of over 35% in size
In short: as §1

[5] = Quantitative High-Throughput drug screen in 47 multiple myeloma cell lines against the NCATS MIPE library collection: KMS28PE_JCRB cell viability assay (AID 1918983); further: nearly all actives have a fitted effect of over 35% in size
In short: as §1

[6] = Quantitative High-Throughput drug screen in 47 multiple myeloma cell lines against the NCATS MIPE library collection: KMS26_JCRB cell viability assay (AID 1918975); further: nearly all actives have a fitted effect of over 45% in size
In short: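 Viability readout: CellTiter-Glo luminescence following 5 min room-temperature incubation with reagent. Prior exposure: 48 h, 37C, humidified 5% CO2, 500 cells per well.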

[7] = Quantitative High-Throughput drug screen in 47 multiple myeloma cell lines against the NCATS MIPE library collection: NCIH929_DSMZ cell viability assay (AID 1918978); further: nearly all actives have a fitted effect of over 35% in size
In short: as §1

[8] = Quantitative High-Throughput drug screen in 47 multiple myeloma cell lines against the NCATS MIPE library collection: OCIMY1_PLB cell viability assay (AID 1918979); further: nearly all actives have a fitted effect of over 35% in size; on viability: series mostly up to about 46 µM
In short: as §1

[9] = Quantitative High-Throughput drug screen in 47 multiple myeloma cell lines against the NCATS MIPE library collection: MM1R_ATCC cell viability assay (AID 1918981); further: nearly all actives have a fitted effect of over 35% in size
In short: as §1

Measured: Potency
Potency means the concentration at half of the fitted maximal effect.

Cc1c(C(=O)Nc2ccc(N3C[C@@H](C)O[C@@H](C)C3)nc2)cccc1-c1ccc(OC(F)(F)F)cc1
active: [1] 11.8 µM | [2] 13.2 µM | [3] 14.8 µM | [4] 9.35 µM | [5] 13.2 µM

FC(F)(F)c1ccc(C=Cc2nc(COc3ccc(CCCCn4ccnn4)cc3)co2)cc1
active: [6] 0.0019 µM | [5] 0.132 µM

O=C(Nc1cccc(Cl)c1)Nc1ncc(CCNc2ncnc3ccsc23)s1
active: [1] 16.6 µM | [2] 3.72 µM | [7] 7.43 µM | [8] 5.9 µM | [3] 16.6 µM | [9] 5.9 µM | [5] 5.9 µM

C[C@]12C=CC(=O)C=C1CC[C@@H]1[C@@H]2[C@@H](O)C[C@@]2(C)[C@@H]1CC[C@]2(O)C(=O)CO
active: [1] 0.166 µM | [2] 0.0743 µM | [7] 2.35 µM | [9] 6.62 µM | [4] 0.0469 µM
inactive: [5]

CC(=O)OCC(=O)[C@@]1(O)CC[C@H]2[C@@H]3CCC4=CC(=O)C=C[C@]4(C)[C@@H]3[C@@H](O)C[C@@]21C
inactive: [8] | [5]
active: [1] 2.64 µM | [2] 2.35 µM

Cc1cc(NC(=O)Nc2ccc(N(C)C)cc2)c2cc(F)cc(F)c2n1
inactive: [7] | [8] | [5]
active: [1] 20.9 µM | [2] 23.5 µM | [3] 16.6 µM

Cc1cccc2c1CC[C@H](CN1CCC(c3c(Cl)cccc3Cl)CC1)C[C@@H]2O
active: [1] 18.7 µM

CN(C)CCN(C)C(=O)c1ccc(NC(=O)Nc2ccc(-c3nc(N4CCOCC4)c4ccn(CC(F)(F)F)c4n3)cc2)cc1
active: [1] 0.0296 µM | [2] 0.0066 µM | [7] 0.0083 µM | [8] 7.43 µM | [3] 0.0526 µM | [9] 0.105 µM | [4] 0.166 µM | [5] 0.0469 µM

COc1nccc(-c2c(-c3ccc(F)cc3)ncn2C2CCC(O)CC2)n1 (centres undefined)
active: [6] 6.62 µM | [3] 4.69 µM | [9] 18.7 µM

O=C(O)C1=NC(C(=O)O)CC(C=CN2c3cc(O)c(OC4OC(CO)C(O)C(O)C4O)cc3CC2C(=O)O)=C1 (centres undefined)
active: [1] 23.5 µM
not listed: [2] | [6]
inactive: all other assays above

O=C(O)CCC=CCC[C@@H]1[C@H](N2CCCCC2)[C@@H](O)C[C@@H]1OCc1ccc(-c2ccccc2)cc1
not listed: [6] | [8]
inactive: all other assays above

CN(C)CCOc1ccc(C(=C(CCCl)c2ccccc2)c2ccccc2)cc1
inactive: [7] | [8]
active: [1] 23.5 µM | [2] 18.7 µM | [3] 1.18 µM | [9] 23.5 µM | [5] 26.4 µM

CN[C@@H]1CN(c2ccc3c(=O)c(C(=O)O)cn(-c4nccs4)c3n2)C[C@@H]1OC
active: [1] 8.12 µM | [2] 6.45 µM | [7] 1.62 µM | [3] 0.257 µM | [9] 0.407 µM | [5] 18.2 µM

N#CC(c1ccnc(NCCc2cccnc2)n1)c1nc2ccccc2s1 (centres undefined)
inactive: [2] | [8]
active: [1] 20.9 µM | [7] 7.43 µM | [9] 18.7 µM | [4] 18.7 µM

O=C1NC(=O)C(c2cnc3ccccn23)=C1c1cn2c3c(cccc13)CN(C(=O)N1CCOCC1)CC2
active: [6] 0.0235 µM | [9] 3.32 µM
inactive: [5]

Nc1ccc(-c2ccc3ncc4ccc(=O)n(-c5cccc(C(F)(F)F)c5)c4c3c2)cn1
active: [1] 0.0066 µM | [2] 0.0059 µM | [8] 0.0235 µM | [3] 0.0105 µM | [5] 0.0166 µM

Cc1cc(C(C)Nc2ccccc2)c2nc(N3CCOCC3)cc(=O)n2c1 (centres undefined)
active: [3] 0.332 µM
inactive: [1] | [2] | [8]

CCn1c(-c2nonc2N)nc2cncc(CNC3CCNCC3)c21
active: [1] 8.33 µM | [2] 14.8 µM | [3] 14.8 µM | [9] 16.6 µM | [5] 18.7 µM
inactive: [4]

CC(C)c1onc(-c2c(Cl)cccc2Cl)c1COc1ccc(C=Cc2cccc(C(=O)O)c2)c(Cl)c1
inactive: [2] | [7] | [8] | [4]
active: [1] 20.9 µM | [3] 18.7 µM | [9] 0.148 µM

CCCCOCCOc1nc(-c2ccc(C(=O)O)c(F)c2)sc1C
active: [3] 13.2 µM
not listed: [6] | [8]
inactive: all other assays above

Cc1ccccc1-n1c(Cn2nc(-c3cccc(O)c3)c3c(N)ncnc32)nc2cccc(C)c2c1=O
active: [1] 18.7 µM | [2] 5.9 µM | [7] 14.8 µM | [3] 1.32 µM | [9] 9.35 µM | [4] 11.8 µM | [5] 9.35 µM

Cc1ccc(S(=O)(=O)Nc2nc3ccccc3nc2Nc2ccc3nsnc3c2)cc1
active: [1] 3.63 µM | [2] 6.45 µM | [3] 0.575 µM

O=C1CN2Cc3c(ccc(Cl)c3Cl)N=C2N1
inactive: [8]
active: [1] 23.5 µM | [3] 18.7 µM | [5] 23.5 µM

O=C(O)Cc1cccc(OCCCN(Cc2cccc(C(F)(F)F)c2Cl)CC(c2ccccc2)c2ccccc2)c1
active: [1] 6.62 µM | [3] 20.9 µM | [5] 23.5 µM
inactive: [8]

NC(=O)c1ccc(N(C(N)=O)c2c(F)cccc2F)nc1-c1ccc(F)cc1F
inactive: [1] | [8] | [9] | [4] | [5]
active: [7] 5.26 µM

COc1cc2c(cc1OC)CC(=O)N(CCCN(C)C[C@H]1Cc3cc(OC)c(OC)cc31)CC2
inactive: [5]
active: [1] 7.43 µM | [7] 0.332 µM | [3] 16.6 µM | [9] 11.8 µM

COc1cc2nccc(Oc3ccc(NC(=O)Nc4ccc(F)cc4F)c(F)c3)c2cc1OC
inactive: [7]
active: [1] 0.0935 µM | [9] 2.96 µM | [4] 9.35 µM | [5] 6.62 µM

C=C[C@@H]1CN2CCC1C[C@@H]2C(O)c1ccnc2ccc(OC)cc12 (some centres undefined)
inactive: [7] | [8] | [4]
active: [1] 11.8 µM | [9] 18.7 µM | [5] 16.6 µM

COc1ccc2cc1Oc1ccc(cc1)C[C@H]1c3cc(c(OC)cc3CCN1C)Oc1c(OC)c(OC)cc3c1[C@H](C2)N(C)CC3
active: [1] 6.62 µM | [7] 20.9 µM | [3] 18.7 µM | [9] 13.2 µM | [5] 14.8 µM

CC1=C[C@@H]2[C@@H]([C@@H](O)C[C@@]3(C)[C@H]2C[C@@H](C)[C@]3(O)C(=O)CO)[C@@]2(C)Cc3cnn(-c4ccccc4)c3C=C12
active: [1] 20.9 µM | [3] 0.0083 µM | [9] 20.9 µM

COc1cc(Cl)cn2c(-c3cccc(NC4CNC4)n3)cnc12
active: [1] 20.9 µM | [9] 16.6 µM | [5] 20.9 µM

N[C@@H](CC(=O)N1CCn2c(nnc2C(F)(F)F)C1)Cc1cc(F)c(F)cc1F
inactive: [7] | [8] | [9] | [4]
active: [1] 1.87 µM | [5] 9.35 µM

CC(=O)NCCC(=O)N[C@@H](CCC(N)=O)C(=O)N[C@@H](CO)C(=O)N[C@@H](CCC(N)=O)C(=O)N[C@@H](CCC(N)=O)C(=O)N[C@H](C(=O)N[C@@H](Cc1ccccc1)C(=O)N[C@]1(C)CCCCCCC=CCCC[C@@](C)(C(=O)N[C@@H](CCC(N)=O)C(=O)N[C@@H](CC(N)=O)C(N)=O)NC(=O)[C@H](CC(C)C)NC(=O)[C@H](CC(C)C)NC(=O)[C@@H](CCCNC(=N)N)NC(=O)[C@H](Cc2c[nH]c3ccccc23)NC(=O)[C@H](CC(C)C)NC(=O)[C@H](CC(N)=O)NC1=O)[C@H](C)O
active: [1] 5.26 µM | [8] 20.9 µM | [9] 26.4 µM | [4] 20.9 µM | [5] 18.7 µM

O=c1[nH]c(=O)n([C@H]2C[C@@H](O)[C@@H](CO)O2)cc1C(F)(F)F
active: [1] 3.32 µM | [7] 10.5 µM | [9] 7.43 µM | [5] 16.6 µM
inactive: [4]

CCCCC(C=O)NC(=O)C(CC(C)C)NC(=O)OCc1ccccc1 (centres undefined)
inactive: [8]
active: [1] 6.62 µM | [7] 20.9 µM | [4] 20.9 µM | [5] 23.5 µM

CC[C@@H]([C@H](C)O)n1ncn(-c2ccc(N3CCN(c4ccc(OCC5CO[C@@](Cn6cncn6)(c6ccc(F)cc6F)C5)cc4)CC3)cc2)c1=O (some centres undefined)
active: [1] 16.6 µM
inactive: [3]

COc1nc(C)cnc1NS(=O)(=O)c1cccnc1-c1ccc(-c2nnco2)cc1
active: [1] 5.26 µM
inactive: [7] | [8] | [9] | [4]

CC[C@H](CC#N)OC(=O)N[C@@H](C)c1cccc(NC(=O)Nc2ccc(-c3cnco3)c(OC)c2)c1
active: [1] 20.9 µM | [3] 1.18 µM | [5] 1.18 µM

O=C(CCCN1CCN(c2ccc(F)cc2)CC1)NC1c2ccccc2CSc2ccccc21 (centres undefined)
active: [1] 5.9 µM | [3] 10.5 µM | [9] 18.7 µM | [4] 2.96 µM | [5] 11.8 µM

CC1CCN(c2cc(N3CCN(C)CC3)ccc2NC(=O)c2cc(C#N)c[nH]2)CC1
active: [1] 23.5 µM | [9] 20.9 µM | [5] 23.5 µM

CC(C)C[C@H](NC(=O)c1cc2ccccc2s1)C(=O)N1CCN(C(=O)[C@H](CO)NS(=O)(=O)c2ccc(Cl)cc2Cl)CC1
active: [1] 18.7 µM | [7] 26.4 µM | [3] 23.5 µM | [9] 18.7 µM | [4] 26.4 µM | [5] 23.5 µM

COc1c(C)c2c(c(O)c1CC=C(C)CCC(=O)O)C(=O)OC2
active: [1] 1.18 µM | [8] 13.2 µM | [9] 11.8 µM | [5] 4.69 µM

O=C1NC(=O)C(=Cc2ccc(-c3ccc(F)cc3O)o2)S1
active: [1] 2.96 µM | [3] 16.6 µM
inactive: [8]

CN(C)CCCNC(=O)c1ccc(-c2cc(O)c3ncccc3c2)cc1
active: [1] 11.8 µM | [7] 23.5 µM | [3] 20.9 µM | [9] 20.9 µM | [4] 8.33 µM | [5] 9.35 µM

CCCCN(CCCC)CC(O)c1cc(Cl)cc2c1-c1ccc(Cl)cc1C2=Cc1ccc(Cl)cc1 (centres undefined)
active: [1] 23.5 µM | [7] 26.4 µM | [3] 23.5 µM
